# In PubChem BioAssay (EPA / NIEHS):
# Records with an inconclusive call do not appear. Active and inactive are the calls of the source. The calls were made as follows: active = hit-call score of the fitted dose curve at least 0.9, where 1 is the maximum; inconclusive = response in the unintended direction; inactive = score below 0.9.
# Molecular target: Estrogen receptor beta (Homo sapiens) (UniProt Q92731)
# Assay: ATG_hERb_XSP2: Attagene TRANS-FACTORIAL Multi-Species (XSP2) HepG2 Assay for human Estrogen Receptor (ERb) (AID 2283813);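 also: actives raise reporter mRNA above DMSO so AC50 reflects agonist induction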
# Summary of the method: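 HepG2 cells transiently transfected with GAL4-UAS reporter units and chimeric human ERb-Gal4, 24 h exposure. Reporter mRNA quantified by RT-PCR with FAM labelling, HpaI digestion and capillary electrophoresis; gain of signal versus DMSO.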
# Sequence of Estrogen receptor beta (Homo sapiens) (Q92731 whole entry, looked up): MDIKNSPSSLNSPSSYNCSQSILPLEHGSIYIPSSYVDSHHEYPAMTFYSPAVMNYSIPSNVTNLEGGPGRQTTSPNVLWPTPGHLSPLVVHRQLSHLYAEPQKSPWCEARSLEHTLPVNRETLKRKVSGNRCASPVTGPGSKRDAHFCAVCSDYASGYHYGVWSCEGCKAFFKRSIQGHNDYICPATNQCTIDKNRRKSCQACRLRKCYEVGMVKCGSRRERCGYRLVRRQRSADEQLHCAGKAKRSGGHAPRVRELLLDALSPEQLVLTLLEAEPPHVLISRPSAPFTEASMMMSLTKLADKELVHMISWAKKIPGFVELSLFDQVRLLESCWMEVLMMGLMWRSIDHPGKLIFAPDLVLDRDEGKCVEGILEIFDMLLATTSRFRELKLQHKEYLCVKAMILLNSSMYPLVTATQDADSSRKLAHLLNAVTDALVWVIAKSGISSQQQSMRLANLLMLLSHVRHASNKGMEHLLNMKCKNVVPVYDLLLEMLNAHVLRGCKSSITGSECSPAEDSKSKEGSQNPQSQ
SMILES,outcome,AC50
COP(=S)(OC)Oc1nc(Cl)c(Cl)cc1Cl,inactive,–
CCCCNC(=O)OCC#CI,inactive,–
COC(=O)N(OC)c1ccccc1COc1ccn(-c2ccc(Cl)cc2)n1,inactive,–
CCCN(CCC)c1c([N+](=O)[O-])cc(S(N)(=O)=O)cc1[N+](=O)[O-],inactive,–
CCOP(=S)(OCC)SCn1c(=O)oc2cc(Cl)ccc21,inactive,–
C=CC1(C)OC(=O)N(c2cc(Cl)cc(Cl)c2)C1=O (stereo not given),inactive,–
COc1ccc(C(c2ccc(OC)cc2)C(Cl)(Cl)Cl)cc1,inactive,–
CC(C)Oc1cc(-n2nc(C(C)(C)C)oc2=O)c(Cl)cc1Cl,–,29.3 µM (active)
CCCCOC(=O)c1ccccc1C(=O)OCCCC,inactive,–
OC(c1ccc(Cl)cc1)(c1cncnc1)c1ccccc1Cl (stereo not given),–,25.4 µM (active)
CC(C)(C)c1ccc(CSc2cnn(C(C)(C)C)c(=O)c2Cl)cc1,inactive,–

# Molecular target: GAL4 Transcription Factor (Internal Marker), GAL4 (gene 855828) (UniProt P04386)
# Sequence (P04386 whole entry, looked up, the tested form may be a part): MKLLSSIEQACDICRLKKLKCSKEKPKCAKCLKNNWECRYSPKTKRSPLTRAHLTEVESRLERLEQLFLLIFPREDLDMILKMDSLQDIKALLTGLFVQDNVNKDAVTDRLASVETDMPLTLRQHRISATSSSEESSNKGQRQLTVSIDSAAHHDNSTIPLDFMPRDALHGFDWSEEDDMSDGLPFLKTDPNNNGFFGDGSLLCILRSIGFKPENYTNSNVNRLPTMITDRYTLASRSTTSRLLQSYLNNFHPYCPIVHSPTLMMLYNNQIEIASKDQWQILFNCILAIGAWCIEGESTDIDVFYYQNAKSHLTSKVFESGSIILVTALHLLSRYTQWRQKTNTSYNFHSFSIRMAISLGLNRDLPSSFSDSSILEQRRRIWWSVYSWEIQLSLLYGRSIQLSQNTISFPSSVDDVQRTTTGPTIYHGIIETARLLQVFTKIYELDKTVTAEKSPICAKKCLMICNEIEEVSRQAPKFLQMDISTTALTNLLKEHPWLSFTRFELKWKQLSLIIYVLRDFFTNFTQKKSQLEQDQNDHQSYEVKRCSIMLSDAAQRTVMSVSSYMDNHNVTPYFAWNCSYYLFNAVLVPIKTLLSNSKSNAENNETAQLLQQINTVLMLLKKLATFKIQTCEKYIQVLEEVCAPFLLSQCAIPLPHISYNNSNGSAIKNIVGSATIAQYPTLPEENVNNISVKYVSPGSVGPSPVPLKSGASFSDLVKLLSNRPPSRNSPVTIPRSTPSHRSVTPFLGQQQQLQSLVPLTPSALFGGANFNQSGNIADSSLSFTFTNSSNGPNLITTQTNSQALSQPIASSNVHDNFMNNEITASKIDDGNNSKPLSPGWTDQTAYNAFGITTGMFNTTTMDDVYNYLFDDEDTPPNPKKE
# Assay: ATG_GAL4_XSP2: Attagene TRANS-FACTORIAL Multi-Species (XSP2) HepG2 Assay for GAL4 Transcription Factor (Internal Marker) (AID 2283814);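 also: GAL4 reporter mRNA background control in MRTU transfected cells not a receptor target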
# Summary of the method: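 HepG2 cells transiently transfected with GAL4-UAS reporter units, stimulated with 3 nM 6-alpha-fluorotestosterone plus 1.5 nM norgestrel, dosed 24 h. Reporter mRNA by RT-PCR/capillary electrophoresis; gain-of-signal fit versus DMSO, background control.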
row,SMILES,outcome
1,COC(=O)N(OC)c1ccccc1COc1ccn(-c2ccc(Cl)cc2)n1,inactive
2,C#CCOS(=O)OC1CCCCC1Oc1ccc(C(C)(C)C)cc1 (stereo not given),inactive
3,CCOP(=S)(OCC)SCn1c(=O)oc2cc(Cl)ccc21,inactive
4,COc1ccc(C(c2ccc(OC)cc2)C(Cl)(Cl)Cl)cc1,inactive
5,CCCC1COC(Cn2cncn2)(c2ccc(Cl)cc2Cl)O1 (stereo not given),inactive
6,CC(C)Oc1cc(-n2nc(C(C)(C)C)oc2=O)c(Cl)cc1Cl,inactive
7,CON(C)C(=O)Nc1ccc(Cl)c(Cl)c1,inactive
8,CCCCOC(=O)c1ccccc1C(=O)OCCCC,inactive
9,OC(c1ccc(Cl)cc1)(c1cncnc1)c1ccccc1Cl (stereo not given),inactive
10,CC(C)(C)c1ccc(CSc2cnn(C(C)(C)C)c(=O)c2Cl)cc1,inactive

# System: turtle Androgen Receptor (AR), gene 101947425
# Assay: ATG_trAR_XSP2: Attagene TRANS-FACTORIAL Multi-Species (XSP2) HepG2 Assay for turtle Androgen Receptor (AR) (AID 2283815);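 as to AC50: reporter mRNA from a Gal4 chimera of turtle AR measured by RT-PCR; potency for gain of reporter signal meaning activation above DMSO baseline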
# Experimental: ATG_XSP2_multi-species_TRANS is a cell-based, multiplexed assay created by modifying the existing Attagene TRANS-FACTORIAL system to include a panel of nuclear receptors from some or all the following species: human (Homo sapiens), mouse (Mus musculus), frog (Xenopus laevis), zebrafish (Danio rerio), chicken (Gallus gallus), and turtle (Chrysemys picta). The […] format uses HepG2, a human liver cell line, with measurements taken at 24 hours after chemical dosing in a 24-well plate. Xsp2 included 3 nM 6-alpha-fluorotestosterone and 1.5 nM norgestrel to stimulate the androgen receptor.ATG_trAR_XSP2 is one of 29 assay components measured or calculated from the ATG_XSP2_multi-species_TRANS assay. It is designed to make measurements of mRNA induction, a form of inducible reporter, as detected with fluorescence intensity signals by Reverse transcription polymerase chain reaction (RT-PCR) and Capillary electrophoresis technology.The assay endpoint ATG_trAR_XSP2 was analyzed in the positive analysis fitting direction relative to DMSO as the negative control and baseline of activity. […] Furthermore, this assay endpoint can be referred to as a primary readout, because this assay has produced multiple assay endpoints where this one serves a reporter gene function. […]
# Human liver HepG2 cells are transiently transfected with multiple reporter transcription units (MRTUs) in 6-well plates using FuGene 6 reagent (Roche; 3 ml FuGene/1 mg DNA). […] A major difference between the CIS and TRANS system is that in CIS activities of endogenous TFs are measured, whereas the TRANS assay evaluates changes in activities of exogenous, chimeric NR-Gal4 proteins. […] The fragments were purified using Qiaquick PCR columns (Qiagen), analyzed on an ABI 3130xL genetic analyzer (Applied Biosystems) with peak positions identified by using a set of X-rhodamine (ROX)-labeled MapMarker1000 molecular weight standards (BioVentures). […]
SMILES,AC50,outcome
COP(=S)(OC)Oc1nc(Cl)c(Cl)cc1Cl,17.5 µM (active),–
C#CCOS(=O)OC1CCCCC1Oc1ccc(C(C)(C)C)cc1 (stereo not given),–,inactive
CC(C)(C)c1ccc(CSc2cnn(C(C)(C)C)c(=O)c2Cl)cc1,–,inactive

# Molecular target: zebrafish Estrogen Receptor (ER1), esr1 (gene 259252) (UniProt P57717)
# Sequence (P57717 whole entry, looked up): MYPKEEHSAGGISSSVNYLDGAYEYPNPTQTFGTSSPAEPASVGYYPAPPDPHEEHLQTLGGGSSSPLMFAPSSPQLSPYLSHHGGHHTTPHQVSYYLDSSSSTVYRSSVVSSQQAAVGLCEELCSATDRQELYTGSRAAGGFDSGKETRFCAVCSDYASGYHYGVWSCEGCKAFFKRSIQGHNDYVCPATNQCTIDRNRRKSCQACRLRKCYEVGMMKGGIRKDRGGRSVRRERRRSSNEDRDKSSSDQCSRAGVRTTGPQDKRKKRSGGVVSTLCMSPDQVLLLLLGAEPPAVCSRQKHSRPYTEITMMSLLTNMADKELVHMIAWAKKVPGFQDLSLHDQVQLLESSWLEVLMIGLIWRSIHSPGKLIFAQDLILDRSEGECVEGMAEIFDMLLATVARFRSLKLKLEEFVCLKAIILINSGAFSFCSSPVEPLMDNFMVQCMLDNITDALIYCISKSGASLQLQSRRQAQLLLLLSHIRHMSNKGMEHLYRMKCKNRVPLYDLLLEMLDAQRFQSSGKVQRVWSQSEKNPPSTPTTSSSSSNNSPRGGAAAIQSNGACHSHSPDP
# Assay: ATG_zfER1_XSP2: Attagene TRANS-FACTORIAL Multi-Species (XSP2) HepG2 Assay for zebrafish Estrogen Receptor (ER1) (AID 2283816)
# Summary of the method: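 HepG2 cells transiently transfected with a GAL4-UAS reporter and a chimeric zebrafish ER1-Gal4 construct, dosed 24 h. Reporter mRNA quantified by RT-PCR, labelling, HpaI digestion and capillary electrophoresis, relative to DMSO.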
SMILES,outcome,AC50
CCCCNC(=O)OCC#CI,inactive,–
COC(=O)N(OC)c1ccccc1COc1ccn(-c2ccc(Cl)cc2)n1,inactive,–
CCCN(CCC)c1c([N+](=O)[O-])cc(S(N)(=O)=O)cc1[N+](=O)[O-],inactive,–
C#CCOS(=O)OC1CCCCC1Oc1ccc(C(C)(C)C)cc1 (stereo not given),inactive,–
CCOP(=S)(OCC)SCn1c(=O)oc2cc(Cl)ccc21,inactive,–
CCCC1COC(Cn2cncn2)(c2ccc(Cl)cc2Cl)O1 (stereo not given),inactive,–
CC(C)Oc1cc(-n2nc(C(C)(C)C)oc2=O)c(Cl)cc1Cl,inactive,–
CON(C)C(=O)Nc1ccc(Cl)c(Cl)c1,inactive,–
CCCCOC(=O)c1ccccc1C(=O)OCCCC,inactive,–
OC(c1ccc(Cl)cc1)(c1cncnc1)c1ccccc1Cl (stereo not given),–,25.9 µM (active)
CC(C)(C)c1ccc(CSc2cnn(C(C)(C)C)c(=O)c2Cl)cc1,inactive,–

# Molecular target: chicken Estrogen Receptor (ERa), ESR1 (gene 396099) (UniProt P06212)
# Sequence (P06212 whole entry, looked up): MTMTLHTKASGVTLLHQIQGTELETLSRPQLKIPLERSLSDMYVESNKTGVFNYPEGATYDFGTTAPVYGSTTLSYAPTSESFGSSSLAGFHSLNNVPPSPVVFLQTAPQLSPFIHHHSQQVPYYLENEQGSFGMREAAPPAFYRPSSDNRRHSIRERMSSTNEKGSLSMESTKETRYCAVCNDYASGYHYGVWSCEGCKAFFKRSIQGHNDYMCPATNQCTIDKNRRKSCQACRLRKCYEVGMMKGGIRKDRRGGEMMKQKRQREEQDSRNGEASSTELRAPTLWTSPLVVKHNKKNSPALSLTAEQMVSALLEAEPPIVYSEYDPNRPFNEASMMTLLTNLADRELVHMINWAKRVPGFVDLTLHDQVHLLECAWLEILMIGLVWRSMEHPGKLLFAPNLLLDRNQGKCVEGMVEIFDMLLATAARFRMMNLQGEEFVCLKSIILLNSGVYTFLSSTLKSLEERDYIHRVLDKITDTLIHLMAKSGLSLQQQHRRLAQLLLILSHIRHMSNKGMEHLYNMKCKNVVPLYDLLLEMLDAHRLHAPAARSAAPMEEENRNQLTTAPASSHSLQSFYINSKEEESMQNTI
# Assay: ATG_chERa_XSP2: Attagene TRANS-FACTORIAL Multi-Species (XSP2) HepG2 Assay for chicken Estrogen Receptor (ERa) (AID 2283817);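 also: actives raise reporter signal above DMSO so AC50 reflects ER activation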
# Summary of the method: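 Transient MRTU transfection of HepG2 → 24 h chemical dosing → TriZol RNA, oligo(dT) RT → PCR, 6-FAM primer extension, HpaI digest → CE quantitation of chicken ERa-Gal4-driven reporter mRNA. Positive direction vs DMSO.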
SMILES,AC50,outcome
COP(=S)(OC)Oc1nc(Cl)c(Cl)cc1Cl,35.3 µM (active),–
COC(=O)N(OC)c1ccccc1COc1ccn(-c2ccc(Cl)cc2)n1,–,inactive
CCCN(CCC)c1c([N+](=O)[O-])cc(S(N)(=O)=O)cc1[N+](=O)[O-],–,inactive
C#CCOS(=O)OC1CCCCC1Oc1ccc(C(C)(C)C)cc1 (stereo not given),–,inactive
CCOP(=S)(OCC)SCn1c(=O)oc2cc(Cl)ccc21,–,inactive
C=CC1(C)OC(=O)N(c2cc(Cl)cc(Cl)c2)C1=O (stereo not given),–,inactive
COc1ccc(C(c2ccc(OC)cc2)C(Cl)(Cl)Cl)cc1,7.74 µM (active),–
CCCC1COC(Cn2cncn2)(c2ccc(Cl)cc2Cl)O1 (stereo not given),3.88 µM (active),–
CC(C)Oc1cc(-n2nc(C(C)(C)C)oc2=O)c(Cl)cc1Cl,100 µM (active),–
CON(C)C(=O)Nc1ccc(Cl)c(Cl)c1,–,inactive
CCCCOC(=O)c1ccccc1C(=O)OCCCC,23 µM (active),–
OC(c1ccc(Cl)cc1)(c1cncnc1)c1ccccc1Cl (stereo not given),1.8 µM (active),–
CC(C)(C)c1ccc(CSc2cnn(C(C)(C)C)c(=O)c2Cl)cc1,–,inactive

# System: zebrafish Estrogen Receptor (ER2a), gene 317734
# Assay: ATG_zfER2a_XSP2: Attagene TRANS-FACTORIAL Multi-Species (XSP2) HepG2 Assay for zebrafish Estrogen Receptor (ER2a) (AID 2283818);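 also: hits raise reporter mRNA so AC50 reflects activation of zebrafish ER2a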
# Summary of the method: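 HepG2 cells transiently transfected with GAL4-UAS reporter units and chimeric zebrafish ER2a-Gal4, exposed 24 h; medium contains 3 nM 6-alpha-fluorotestosterone and 1.5 nM norgestrel. Reporter mRNA quantified by RT-PCR, HpaI digestion, capillary electrophoresis; gain versus DMSO.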
SMILES,outcome,AC50
COP(=S)(OC)Oc1nc(Cl)c(Cl)cc1Cl,inactive,–
COC(=O)N(OC)c1ccccc1COc1ccn(-c2ccc(Cl)cc2)n1,inactive,–
CCCN(CCC)c1c([N+](=O)[O-])cc(S(N)(=O)=O)cc1[N+](=O)[O-],inactive,–
C#CCOS(=O)OC1CCCCC1Oc1ccc(C(C)(C)C)cc1 (stereo not given),–,16.1 µM (active)
CCOP(=S)(OCC)SCn1c(=O)oc2cc(Cl)ccc21,inactive,–
C=CC1(C)OC(=O)N(c2cc(Cl)cc(Cl)c2)C1=O (stereo not given),inactive,–
COc1ccc(C(c2ccc(OC)cc2)C(Cl)(Cl)Cl)cc1,inactive,–
CC(C)Oc1cc(-n2nc(C(C)(C)C)oc2=O)c(Cl)cc1Cl,–,63.5 µM (active)
CON(C)C(=O)Nc1ccc(Cl)c(Cl)c1,inactive,–
CCCCOC(=O)c1ccccc1C(=O)OCCCC,inactive,–
OC(c1ccc(Cl)cc1)(c1cncnc1)c1ccccc1Cl (stereo not given),–,26.5 µM (active)
CC(C)(C)c1ccc(CSc2cnn(C(C)(C)C)c(=O)c2Cl)cc1,inactive,–
